DRD3 antagonist: D3 dopamine receptor (human) antagonism | AID 652054 | D3R cells, DiscoveRx beta-arrestin luminescence, antagonist mode; stronger effect = lower value | 2.5% of 360,000 active | max response, negative = inhibition, %; in the data active = max response below about -50%; inconclusive = no clear call, values can overlap the other calls; note: % is set by controls: 0 for no effect and ±100 for the full control effect
Target sequence (P35462 whole entry, looked up): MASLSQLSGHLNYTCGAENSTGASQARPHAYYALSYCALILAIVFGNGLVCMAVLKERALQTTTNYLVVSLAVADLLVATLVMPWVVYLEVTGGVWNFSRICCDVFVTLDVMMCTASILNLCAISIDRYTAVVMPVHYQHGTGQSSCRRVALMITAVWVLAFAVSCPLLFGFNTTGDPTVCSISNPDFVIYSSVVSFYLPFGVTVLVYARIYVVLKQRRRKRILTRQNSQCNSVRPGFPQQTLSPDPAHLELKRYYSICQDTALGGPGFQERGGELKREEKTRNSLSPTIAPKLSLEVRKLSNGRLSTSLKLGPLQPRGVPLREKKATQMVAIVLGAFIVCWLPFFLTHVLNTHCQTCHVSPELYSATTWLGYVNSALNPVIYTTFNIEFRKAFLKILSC
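Cells plated overnight at 1500 cells/well, then exposed to library compounds with dopamine controls for 90 minutes at 37 degrees C. DiscoveRx reagent added for 30–60 minutes at room temperature; luminescence read, quantitative HTS format.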
DRD3 agonist: agonists of human D3 dopamine receptor | P35462 | 0.58% of 410,000 active | AID 652048 | D3R DiscoveRx beta-arrestin cells, luminescence, 90 min | max activation, %; in the data active = max activation above about 30%; note: 0% is about no effect
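Cells at 1500/well, incubated overnight, then treated with pinned compounds (dopamine as control) for 90 min at 37 degrees C. DiscoveRx reagent added for 30 - 60 minutes at room temperature; luminescence read.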
uPA generation: cell surface uPA generation inhibition. 0.31% of 330,000 active. Potency, µM (doses to about 38.3 µM), inactives show at the top dose activity change, negative = inhibition, usual class: inhibitors. cell surface uPA generation assay, qHTS. AID 540303; active = well fitted inhibition curve with a large enough effect; inconclusive = small, poorly fitted or top-dose-only effect; inactive = no such curve, though single readings can be large or run the other way; tested in mouse RAW 264.7 cells; note: potency is the fitted concentration of half-maximal effect; % is set by controls: 0 for no effect and ±100 for the full control effect; nearly all actives have a fitted effect of over 55% in size
RGS4 inh: human RGS4 inhibition. P49798. Transcreener GDP fluorescence polarization, RGS4-accelerated GTP hydrolysis. Potency, µM (titrated, usually from 114 µM), inactives show at the highest dose activity change, negative = inhibition, usual class: inhibitors. 0.039% of 390,000 active; active = well fitted inhibition curve with a large enough effect; inconclusive = small, poorly fitted or top-dose-only effect; inactive = no such curve, though single readings can be large or run the other way; note: potency is the fitted concentration of half-maximal effect; % is set by controls: 0 for no effect and ±100 for the full control effect; nearly all actives have a fitted effect of over 75% in size
Target sequence (P49798 whole entry, looked up): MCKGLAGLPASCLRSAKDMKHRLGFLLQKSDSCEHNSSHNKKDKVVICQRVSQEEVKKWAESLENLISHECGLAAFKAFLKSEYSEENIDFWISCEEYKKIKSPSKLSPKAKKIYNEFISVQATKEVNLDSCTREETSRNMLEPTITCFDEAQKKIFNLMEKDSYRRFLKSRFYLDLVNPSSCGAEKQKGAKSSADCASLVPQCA
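MLSMR compounds (23 nl, pin-transferred) preincubated 10 min at room temperature with a 500nM (2x) first reagent, then RGS4 at 900nM (2x) plus Transcreener GDP mix added; fluorescence polarization (620/688 nm) read before and after 90 min at 30 °C.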
* hit, by the source's call; ? = inconclusive; · = no result given; [ ] = another dose, or the depositor's remark. The list is not random: actives were taken first. Their share in the collection is about 3.1%.

SMILES | DRD3 antagonist | DRD3 agonist | uPA generation | RGS4 inh
COc1cc(C(NC=O)C(=O)Nc2c(C)cccc2C)ccc1O (configuration not stated) | -1 | 2 | 8% | 23%
Cc1noc(C)c1COc1ccc(C(=O)NNC(=O)c2ccccc2)cc1 | -2 | 2 | -13% | 4%
COc1ccc(-n2c(N)c(C(=O)NCc3ccco3)c3nc4ccccc4nc32)cc1 | 13 | -5 | 1% | -14%
O=P(c1ccccc1)(c1ccccc1)c1ccccc1C(Br)Br | -67* | 3 | · | ·
COc1ccccc1OCCNC1CCCC1 | -76* | -7 | 1% | 1%
Cn1c(=O)oc2cc(S(=O)(=O)Nc3cccc([N+](=O)[O-])c3)ccc21 | -88* | -28 | 2% | 7%
CCCCn1c(=O)[nH]c(=O)c2c1nc(Cn1ncc(Cl)c(Cl)c1=O)n2CCC | -64* | -11 | 7% | ?
Cc1ccc(S(=O)(=O)N2[C@@H](c3ccccc3)C(C(=O)O)=CC[C@H]2c2ccc(C(C)C)cc2)cc1 | ? | -22 | -10% | -9%
Cc1ccc(NC(=S)NNc2ncc(C(F)(F)F)cc2Cl)c(C)c1 | -53* | -13 | 0% | ?
CCCCc1c(-c2ccccc2OC)ncn1Cc1ccc(-c2ccccc2)cc1 | ? | -2 | · | ·
CN1CCC(=C2c3ccccc3C=Cc3ccccc32)CC1 | -115* | · | 14% | ?
Cc1cc(=O)n(CCO)c(O)c1C#N | -23 | -3 | 7% | -5%
CN(C)c1ccc(CNc2nc(-c3ccco3)nn2S(C)(=O)=O)cc1 | · | -4 | · | -14%
CCOc1cccc(C(=O)Nc2c(C(=O)c3ccc(OC)cc3)oc3ccccc23)c1 | · | 33* | · | 13%
Cn1c(-c2ccc3ccccc3n2)nc2cnccc21 | -59* | 12 | -20% | -19%
COc1cc(/C=C/c2ccc3cccc(O)c3n2)ccc1O | -52* | -12 | 7% | 38%
COC(=O)c1ccccc1-c1c2ccc(=N)cc-2oc2cc(N)ccc12 | -64* | -36 | -3% | ?
OC(CN1CCN(c2cccc(Cl)c2)CC1)C(c1ccccc1)c1ccccc1 (configuration not stated) | -72* | -10 | 9% | 12%[56.9 µM]
O=[N+]([O-])c1ccc(CN2CC(N3CCN(CCO)CC3)CS2(=O)=O)cc1 (configuration not stated) | 0 | -11 | · | ·
COc1ccc(/C=N/Nc2nnc(C)n2N)cc1OC | 5 | 1 | -7% | -22%
CN1CCC(Oc2ccccc2Sc2ccccc2)CC1 | -63* | -7 | -6% | 9%
O=C(NCCCNC1CCCCC1)c1ccc(/C=N/O)nc1 | -60* | -24 | 6% | 17%
Cc1cccc(-n2c(O)c(C=Nc3ccc(O)cc3)c3ccccc3c2=O)n1 | -4 | 6 | ? | 4%
c1ccc(N=c2nc(-c3ccccc3)n(-c3ccccc3)s2)cc1 | · | · | · | -36%
Cc1ccc(C(=O)O)cc1NC(=S)NC(=O)c1ccc(-c2ccccc2)cc1 | -52* | -23 | -14% | ?
SMILES | DRD3 antagonist | DRD3 agonist | uPA generation | RGS4 inh
CCC(c1nnnn1Cc1ccccc1)N1CCN(c2ccc(OC)cc2)CC1 (configuration not stated) | -4 | -3 | -10% | 15%[56.9 µM]
Cc1c([N+](=O)[O-])cnc(Sc2ccccc2)c1[N+](=O)[O-] | ? | -4 | 8.9µM* | -5%
Cc1nn(CC(=O)NCCc2ccc(Cl)cc2)c(=O)c2cc3cc(F)ccc3n12 | · | 5 | · | -23%
COC(=O)COc1cccc2c(=O)n(CC(=O)N3CCCCC3)ccc12 | 7 | 6 | 0% | 22%
Cc1sc2ncnc(N3CCN(CCOc4ccc(Cl)cc4)CC3)c2c1C | -27 | 39* | · | 43%
Cc1ccc(CN2C3CCCC2CC(NC(=O)c2ccc(C)cc2)C3)cc1 (configuration not stated) | -109* | -10 | -2% | 14%[56.9 µM]
Cc1cc(C)n(CC(O)Cn2c3ccc(Br)cc3c3cc(Br)ccc32)c(=O)n1 (configuration not stated) | -17 | -3 | -4% | -20%
CN1CCc2c(sc(NC(=O)c3ccc([N+](=O)[O-])o3)c2C(N)=O)C1 | -56* | -14 | -14% | 18%
CCOc1ccc(CN2CCN(Cc3cccc4c3OCO4)CC2CCO)cc1 (configuration not stated) | -61* | -19 | -2% | 8%
COc1ccc(NC(=O)CCCS(=O)(=O)c2nc(-c3ccccc3OC)cc(C(F)(F)F)n2)c(OC)c1 | · | -6 | · | 4%
Cn1c(-c2ccsc2)c(-c2cccs2)c2cc(-c3ccc4cc[nH]c4c3)ccc21 | 74 | 6 | 11% | -13%
COC(=O)c1[nH]c2cccc(OC)c2c1NC(=O)CCN1CCSCC1 | -21 | 1 | 1% | -18%
CCCc1nc2ccccc2n1CCOC | -8 | -2 | 0% | -7%[11.4 µM]
CSc1ccc(CNC(=O)Cn2c(-c3cccs3)cc3cc(F)ccc32)cc1 | · | 8 | · | -8%
COCCn1c(C)cc(C2=NNC(=Nc3ccccc3)SC2)c1C | -58* | 1 | -1% | ?
CCOC(=O)COc1cc2c(C(=O)OCC)c(C)oc2cc1Br | -6 | 35* | · | -1%
Cc1cc(OCCCCNC(C)C)cc(C(C)C)c1 | -69* | -13 | 0% | 7%
CCc1nnc(NS(=O)(=O)c2ccc(NC(=S)NC(=O)/C=C/c3ccccc3)cc2)s1 | -68* | -8 | -4% | -16%
COc1cc(OC)c2c(-c3cccc(-c4ccoc4)c3)cc(=O)oc2c1 | 38 | -4 | 10µM* | -7%
Cc1nc(SCC(=O)O)n[nH]1 | 7 | 1 | 2% | -10%
O=C(CSc1nnnn1Cc1ccccc1)c1ccccc1 | -58* | -2 | 0% | -19%
O=C(Nc1ccc(N2CCCCC2)cc1)c1ccc([N+](=O)[O-])o1 | ? | -13 | -3% | -17%
CCc1cccc(OCCCCNCCOC)c1 | -67* | -13 | -2% | -13%
C=CCc1ccccc1OCCn1ccnc1 | -52* | 6 | 2% | -30%[56.9 µM]
Cc1ccc(NC(=S)NNc2ncc(C(F)(F)F)cc2Cl)cc1 | -68* | -36 | -3% | -17%
COCCN1C[C@@H](CO)O[C@@H](n2cnc3c(NCCO)ncnc32)C1 | -20 | 1 | · | ·
COc1ccc(CN(C)CCc2ccccn2)cc1OC | -76* | -4 | 5% | -30%

Assay outcomes deposited in PubChem by National Center for Advancing Translational Sciences (NCATS).
